D3 ag – agonists of human D3 dopamine receptor; D3R DiscoveRx beta-arrestin cells, luminescence, 90 min; max activation, %; actives 0.58% (n = 410,000); in the data active = max activation above about 30%; also: 0% is about no effect
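Cells at 1500/well, incubated overnight, then treated with pinned compounds (dopamine as control) for 90 min at 37 degrees C. DiscoveRx reagent added for 30 - 60 minutes at room temperature; luminescence read.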
D3 antag – blocks the human D3 dopamine receptor. max response, negative = inhibition, %. actives 2.5% (n = 360,000). P35462. AID 652054. D3R cells, DiscoveRx beta-arrestin luminescence, antagonist mode; hits give low values; in the data active = max response below about -50%; inconclusive = no clear call, values can overlap the other calls; also: % is scaled to controls: 0 for no effect and ±100 for the full control effect
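Cells plated overnight at 1500 cells/well, then exposed to library compounds with dopamine controls for 90 minutes at 37 degrees C. DiscoveRx reagent added for 30–60 minutes at room temperature; luminescence read, quantitative HTS format.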
D1 ag – activates the human D1 dopamine receptor; HEK293 T-REx D1 cells, calcium flux, agonist mode; AID 504660; P21728; activation, % at 2 µM; actives 1% (n = 360,000); in the data active = activation above about 30%; also: 0% is about no effect
Target sequence (P21728 whole entry, looked up): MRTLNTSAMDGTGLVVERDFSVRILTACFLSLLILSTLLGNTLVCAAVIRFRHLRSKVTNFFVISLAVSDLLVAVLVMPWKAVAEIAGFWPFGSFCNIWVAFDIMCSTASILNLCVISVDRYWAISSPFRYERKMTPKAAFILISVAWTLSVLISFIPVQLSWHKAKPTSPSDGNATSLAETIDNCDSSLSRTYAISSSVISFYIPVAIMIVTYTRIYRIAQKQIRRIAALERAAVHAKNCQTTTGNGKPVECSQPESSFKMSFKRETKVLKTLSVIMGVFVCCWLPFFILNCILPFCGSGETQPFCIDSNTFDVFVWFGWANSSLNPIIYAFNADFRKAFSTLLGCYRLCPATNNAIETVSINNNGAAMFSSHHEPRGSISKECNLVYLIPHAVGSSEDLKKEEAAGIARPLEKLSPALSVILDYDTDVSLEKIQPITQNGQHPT
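Agonism was scored from calcium flux recorded over 180 s (1 read/s) after pintool compound addition, following a 10-cycle baseline. Cells were inducible force-coupled HEK293 TREx D1, plated overnight at 30 C and loaded with no-wash calcium dye.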
D1 PAM – human D1 dopamine receptor positive modulation; potentiation, % at 10 µM; actives 0.036% (n = 360,000); HEK293 TREx D1 cells, calcium flux, dopamine EC20 potentiation; in the data active = potentiation above about 30%; also: 0% is about no effect
D1 antag – human D1 dopamine receptor antagonism; actives 3.2% (n = 360,000); activity change, negative = inhibition, % at 10 µM; HEK293 TREx D1 cells, calcium flux, dopamine EC80; hits give low values; in the data active = activity change below about -30%; also: % is scaled to controls: 0 for no effect and ±100 for the full control effect
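Compound effects on dopamine-evoked calcium signalling were measured in tetracycline-induced HEK293 Trex D1 cells. Dopamine at EC80 followed a 180 s compound pre-read, and fluorescence was tracked kinetically for 180 s more.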
Active calls of the source: *; ? = inconclusive; . = not tested or not shown. An excerpt weighted towards active compounds, which were near 6.1% of everything screened.

SMILES	D3 ag	D3 antag	D1 ag	D1 PAM	D1 antag
O=C(NCc1ccccc1CN1CCCC1)C1CCN(C(=O)c2ccc(F)cc2)CC1	-1	26	1	-1	9
O=c1c2ccccc2sn1-c1cccc(Cl)c1	-6	?	.	.	.
CC(C)c1cc(C(=O)Nc2cccc(C(F)(F)F)c2)no1	-4	-53*	2	-3	3
Cc1cc(C)c(S(=O)(=O)/N=C2\C=C(NS(=O)(=O)c3ccccc3)C(=O)c3ccccc32)c(C)c1	-7	-13	-2	5	-14
Cc1ccc(-n2nc(C)c3c2OC(N)=C(C#N)C3c2ccccc2F)cc1 (centres undefined)	1	-52*	-1	-4	12
O=C(Cc1ccccc1F)Nc1ccc(SC(F)F)cc1	-4	-14	8	-3	15
CC(/C=N/NC(=O)Cc1cc(=O)[nH][nH]1)=C\c1ccccc1	-8	3	57*	-9	1
CCc1ccc(S(=O)(=O)c2nnn3c2nc(NCc2cccc(OC)c2)c2cc(Cl)ccc23)cc1	3	.	1	-2	0
O=C(CCC(=O)N1CC2CCCN2c2ccccc21)NCc1cccc(Cl)c1 (centres undefined)	-4	.	10	-7	-29
O=C(NNC(=S)NC(=O)c1cccc([N+](=O)[O-])c1)c1ccc(Br)cc1	17	-4	32*	-3	4
COc1ccc(N2CC(NC(=O)COc3ccc(F)cc3)CC2=O)cc1OC (centres undefined)	-2	.	86*	3	.
COC(=O)CN1C(=O)Nc2ccc(C)cc2C1c1ccccc1 (centres undefined)	2	-11	2	0	2
O=C(Cc1ccccc1)N/N=C/c1ccc(-c2ccc([N+](=O)[O-])cc2)o1	1	3	5	-9	-54*
Cc1coc2cc3oc(=O)c4c(c3cc12)CCCC4	3	20	1	0	-45*
O=C(COC(=O)c1ccccc1F)Nc1cccnc1Cl	39*	-3	1	2	7
CCOC(=O)C1(CC2CC2)CCN(S(=O)(=O)/C=C/c2ccccc2)CC1	1	13	9	-11	-80*
Oc1c(CN2CCN(c3ccccc3)CC2)cc(Br)c2cccnc12	-15	?	0	-3	-87*
COCC(=O)N1CCC(Oc2ccc(C(=O)NCc3cc(C)no3)cc2)CC1	1	3	3	3	-8
Cc1cccc(C(=O)N2c3ncnn3C3(CCCCC3)[C@@H]3CCCC[C@@H]32)c1	-17	.	3	-1	-9
O=C(c1cccs1)N1CCN(S(=O)(=O)c2cccc(Cl)c2Cl)CC1	2	-16	2	-4	12
COc1cc(OC)c(OC)cc1/C=C/c1nc2cc3ccccc3cc2c(=O)n1-c1ccccc1Br	7	.	78*	1	-19
O=c1[nH]c2cc([N+](=O)[O-])c([N+](=O)[O-])cc2[nH]c1=O	-6	?	4	.	-1
O=S(=O)(c1ccccc1)N1CCN(c2ccnc3cc(Cl)ccc23)CC1	10	-8	7	10	-41*
Fc1ccc(Nc2c(-c3c[nH]c4ccccc34)nc3ccccn23)cc1	-4	.	-1	-1	-18
CCCCCCCCCCCCCCCC(=O)OC[C@@H](NC(=O)C(Cl)Cl)[C@H](O)c1ccc([N+](=O)[O-])cc1	-3	.	.	.	.
SMILES	D3 ag	D3 antag	D1 ag	D1 PAM	D1 antag
CSc1nc2sc3c(c2c(=O)n1C)CCCC3	11	20	2	-2	6
N#Cc1nnn2c1nc(N)c1c(Cl)cccc12	1	14	.	.	.
C[C@H](CO)N1C[C@H](C)[C@@H](CN(C)Cc2ccc(C(=O)O)cc2)Oc2c(NC(=O)C3CC3)cccc2C1=O	0	15	.	.	.
Cc1cc(NC(=O)CSc2nnc(-c3ccccc3)c(-c3ccccc3)n2)no1	-6	-13	1	-4	-78*
Cc1ccc(-c2nnc(SCC#N)n2N)cc1	4	-14	0	10	-33*
CN(C)CCCNC(=O)C(=O)Nc1ccc2c(c1)N(S(=O)(=O)c1cccs1)CCC2	-10	3	5	-5	7
COc1ccccc1N1CCN(Cc2ccc(O)c3ncccc23)CC1	-87	-105*	8	-8	-1
O=C(c1ccc(F)cc1)C1CCN(Cc2ccccc2F)CC1	-5	-112*	.	.	.
COc1ccc(-c2nc(SCC(=O)Nc3ccccc3)c(-c3ccc(F)cc3)[nH]2)cc1OC	-23	.	0	-5	-47*
CCN1CCN(CC(=O)Nc2ccc(Cl)c(S(=O)(=O)N(C)C)c2)CC1	-17	4	5	3	17
CC(C)OC(=O)Nc1ccc(-c2ccc(NC(=O)OC(C)C)cc2Cl)c(Cl)c1	9	52	2	-3	6
Cc1ccc(S(=O)(=O)N2CCCCC2C(=O)N2CCN(Cc3ccccc3)CC2)cc1 (centres undefined)	-45	-52*	1	-7	2
CCCCn1c(N)c(N(CC(C)C)C(=O)Cn2c(=O)oc3ccccc32)c(=O)[nH]c1=O	8	8	-4	-2	-44*
Cc1ccc(S(=O)(=O)c2nc(S(=O)(=O)c3ccccc3)sc2N2CCN(CCO)CC2)cc1	-18	-74*	1	2	-5
CCCc1cc(C(=O)NNC(=S)NCC)c2ccccc2n1	-11	-56*	3	-10	-15
Cc1cc(N2CCN(C)CC2)nc2ccc(NC(=O)c3ccc(C(C)(C)C)cc3)cc12	-6	.	20	0	-75*
Cc1cccc(N2CCN(CC(=O)Nc3nccs3)CC2)c1C	-4	-7	0	2	-4
CC(=O)Nc1ccc(NC(=O)C(C)OC(=O)c2c(NC(C)=O)sc(C)c2C)cc1 (centres undefined)	1	13	3	-1	10
O=C(Cn1ccn(-c2ccc(F)cc2)c(=O)c1=O)NCCc1ccccc1	-4	.	1	-3	0
COc1ccc(C(CNC(=O)c2cc3ccccc3o2)N2CCCC2)cc1 (centres undefined)	-30	-84*	9	.	12
COC(=O)c1ccc(/C=C/c2ccc3cccc(OC)c3n2)cc1	31*	4	2	-3	-14
Cc1ccc(Cn2ncc(Cl)c(Cl)c2=O)cc1	-10	?	0	-2	-18
Cc1cc(C)c(S(=O)(=O)N2CCN(C(=O)c3ccc(-n4nc(C)c(Cl)c4C)cc3)CC2)c(C)c1	101*	-2	.	.	.
Cc1cccc(CSCc2ccc(C(=O)NC(C)C)o2)c1	3	26	9	5	-23
O=c1cc(CO)oc(C(Nc2ccccn2)c2cccc(F)c2)c1O (centres undefined)	1	?	-2	1	-14
